# Screening results as filed in PubChem.
# In the library only some 3.1% were active in any assay of this set; here they are far more common.
# Tau ThT inhib: tau fibrillization inhibition (ThT binding) | recombinant tau K18 P301L, heparin-induced fibrillization, ThT fluorescence | actives 2.1% (n = 270,000) | Potency, µM (doses to about 57.4 µM), for inactives: at the top dose activity, negative = inhibition, hits mostly inhibitors | P10636; note: nearly all actives have a fitted effect of over 55% in size
# Target sequence (P10636 561-689 P618L limits assumed): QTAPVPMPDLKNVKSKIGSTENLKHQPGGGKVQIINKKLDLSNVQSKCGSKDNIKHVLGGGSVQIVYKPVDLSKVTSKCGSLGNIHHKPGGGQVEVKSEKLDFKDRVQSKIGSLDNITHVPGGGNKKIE
#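 Heparin-induced fibrillization of the P301L-mutant K18 repeat-domain fragment of human tau was followed by ThT binding in quantitative high-throughput format.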
# Tau FP inhib: tau fibrillization inhibition (FP). K18 P301L tau heparin fibrillization, Alexa594 FP, 6 h. Potency, µM (titrated, usually from 57.7 µM), inactives show at the top dose activity, negative = inhibition, actives largely listed as inhibitors. actives 0.39% (n = 280,000). AID 1468; note: nearly all actives have a fitted effect of over 55% in size
#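 Human tau K18 […] P301L fragment, 15 uM unlabeled plus 0.24 uM Alexa 594-labeled tau (final), with compound and 20 uM heparin in 100 mM sodium acetate pH 7; 6 hr at 37 C, then Alexa 594 FP read.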
# TRb SRC2 PPI: disrupts binding of human TR beta to SRC2 | P10828 | TRbeta-SRC2 peptide binding, fluorescence polarization; receptor liganded with 1 µM T3 | Potency, µM (highest dose often 106 µM), for the others: at the top dose activity change, negative = inhibition, most hits filed as inhibitors | actives 0.065% (n = 280,000);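 note: plate controls were bound peptide for no effect and peptide without receptor for full effect; nearly all actives have a fitted effect of over 50% in size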
#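 Polarization signal, normalized between peptide-alone and full complex controls, measured compound effects on T3-liganded human TRb LBD (0.6 uM) binding 20 nM Texas Red SRC2 peptide after 5 hr.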
# TexasRed fluor: Texas Red fluorescence interference in TRb-SRC2 counter-screen; TRb/SRC2 Texas Red total fluorescence interference; Potency, µM (series often up to 106 µM), for inactives: at the highest dose fluorescence change, negative = quenching; actives 0.29% (n = 280,000); AID 1479; active = well fitted curve in either direction with a large enough effect; inconclusive = small, poorly fitted or top-dose-only effect
#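 Human TRβ ligand-binding domain (0.6 uM) and Texas Red SRC2 peptide (20 nM) in Tris buffer with 1 uM T3 and 5% DMSO were incubated with pinned compound for 5 hr at ambient temperature. Total fluorescence was computed as S + 2P (555/632 nm).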
# Tau fluor cs: counter-screen for tau fibril formation inhibitors | actives 0.93% (n = 280,000) | tau K18 P301L Alexa594 fluorescence, heparin fibrillization | Potency, µM (doses to about 57.7 µM), without a hit: top-dose activity change, negative = decrease; note: nearly all actives have a fitted effect of over 55% in size
#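 Human tau K18 P301L (15 uM unlabeled, 0.24 uM Alexa 594-labeled) in 100 mM sodium acetate pH 7 with 20 uM heparin, 6 hr at 37 C. ThT 30 uM added, 1 hr ambient; Alexa 594 FP and total fluorescence read at 555/632 nm.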
# * marks the source's active call; other numbers are inactive results; ? = inconclusive; nt = no result given; ! = not confirmed by another sample; [ ] = dose if it differs, or a comment. Unless noted, calls come from the whole dose curve; as a rule, active = well fitted curve in the direction sought with a large enough effect; inconclusive = small, poorly fitted or top-dose-only effect, or another doubt; inactive = no such curve, though single readings can be large; an effect the other way counts as inactive or inconclusive. Unless noted, % is set by controls: 0 for no effect and ±100 for the full control effect; potency is the fitted concentration of half-maximal effect.
SMILES,Tau ThT inhib,Tau FP inhib,TRb SRC2 PPI,TexasRed fluor,Tau fluor cs
CCOc1ccc(CNC(=O)Cn2nc(C)c3nn(-c4ccc(Cl)cc4)c(C)c3c2=O)cc1OC,?,?,1%,-1%,4%
Cc1ccc2[nH]c3c(N4CCc5ccccc5C4)ncnc3c2c1,?,?,4%,-1%,25µM*[quencher]
Cc1nnc(N/N=C/c2ccc(-c3ccccc3F)o2)n1N,13µM*,-6%,1%,1%,?
Cc1ccccc1N=C1NC(=O)/C(=C/c2cccn2C)S1,?,-3%,7%,2%,-29%
CCC(=O)N1c2ccccc2CC1C(=O)NCCc1ccc(OC)c(OC)c1 (stereo not given),0%,-2%,15%,-2%,2%
Cn1c(=O)cc(SCC(=O)N2CCN(c3ccccc3F)CC2)c2cc(Cl)ccc21,-15%,9%,-8%,0%,-23%
O=C1NC(c2ccccn2)Nc2sc3c(c21)CCC3 (stereo not given),20µM*,?,-5%,1%,-26%
COc1ccc(C2=CC3=C(Br)C(=O)C(C)(O)C(=O)C3=CO2)cc1 (stereo not given),18µM*!,?,8%,-2%,?
COc1ccc(-c2cn[nH]c2-c2ccc(OCc3ccccc3)cc2O)cc1,-14%,?,0%,-5%,6.3µM*[quencher]
O=C(Nc1nc2ccc(Cl)cc2s1)c1ccc(N2CCCCC2)c([N+](=O)[O-])c1,1.3µM*,-19%,?,16%,-15%
O=C1NC(=O)[C@@H]2C3c4ccccc4C=CN3[C@H](C(=O)c3cccs3)[C@H]12 (stereo not given in full),28µM*,?,-1%,3%,-26%
Cc1ccccc1NS(=O)(=O)c1ccc2[nH]cc(C(=O)NCCc3ccccc3)c(=O)c2c1,8%,11µM*,1%,-1%,?
C/C(=N\Nc1cc(-c2ccccc2)nc(-c2ccccc2)n1)c1ccc(O)c(C)c1,-2%,6%,13%,10%,1%
CCCSc1nnc(NC(=O)c2ccco2)s1,-7%,2%,-3%,-1%,-7%
CC(=O)OC[C@@]1(O)C[C@]23CCC4c5ccoc5CC[C@@]4(C)C2CCC1C3 (stereo not given in full),-6%,-4%,-2%,-2%,-5%
CCCn1c(=N)c(C(=O)NC2CCCCC2)cc2c(=O)n3cc(C)ccc3nc21,7%,-1%,1%,-2%,2%
CNc1ccc(-c2nc3ccccc3s2)cc1,nt,nt,0%,-2%,nt
CCc1nn(CC(=O)Nc2c(C)cc(C)cc2C)c(=O)c2cc3sccc3n12,8%,8%,1%,0.28µM*[quencher],9%
NC(CS)C(=O)O (stereo not given),nt,nt,-4%,0%,nt
Cc1ccc(-c2nc(-c3cc4cccc(OCc5cccc(F)c5)c4oc3=O)no2)cc1,-11%,-5%,-3%,-1%,-12%
CCc1ccccc1NC(=O)N1CCc2ccccc21,?,-9%,4%,-1%,-17%
Cc1nn(C)c2c1c(C(F)(F)F)cc(=O)n2C(C)C(=O)NCc1ccccc1Cl (stereo not given),-12%,5%,-21%,316µM*[quencher],-12%
CCCCCC/C(C)=C1/SC(=S)NC1=O,-20%,0%,-6%,-2%,-14%
Cc1ccc(C)c(N2CCN(C(=O)c3c4c(nc5ccccc35)C(=O)N(C3CCCCC3)C4)CC2)c1,?,2%,-5%,?,0%
Cc1cc2ccccn2c1C(=O)c1ccc(NN)c([N+](=O)[O-])c1,10µM*,4%,2%,-3%,?
Cc1ccccc1C1=CCN(c2ncc(NC(=O)c3ccc(Cl)cc3)cc2C(=O)O)CC1,14µM*,?,11%,-4%,-28%
